According to PubChem BioAssay AID1159580 (chemical genetic matrix, 2015):
In all, about 5,500 compounds went through this assay and about 2,000 (36%) were called active. Not shown: some 18% with an inconclusive outcome. Cut-off read from the data, not from the text of the source: active = normalized growth mostly below about 0.91 (no sharp cut-off); inconclusive = no clear call, values can overlap the other calls; inactive = mostly above about 0.92. Some of the results follow.

Assay: chemical genetic growth profiling, strain panel (AID 1159580);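 note: tested at 20 µM; growth read once vehicle control cultures reached saturation at 30 °C; 1 = growth at the plate median or of vehicle wells; lower values mean less growth of the strain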
Conditions: growth OD

Measured: normalized growth

C[C@]12CCC(=O)C=C1CCC1C2CC[C@@]2(C)C1CC[C@@H]2O (some centres not stated)
inactive: S. cerevisiae deletion strains, locus YJR075W, strain HOC1, hits give low values 0.996 | S. cerevisiae deletion strains, locus YKL009W, strain mrt4, hits give low values 0.957 | S. cerevisiae deletion strains, locus YKL068W, hits give low values 1.03 | S. cerevisiae deletion strains, locus YKL085W, strain MDH1 (second series), hits give low values 1.01 | S. cerevisiae deletion strains, locus YKL085W, strain MDH1, hits give low values 1.01 | S. cerevisiae deletion strains, locus YKL160W, strain elf1, hits give low values 0.994 | S. cerevisiae deletion strains, locus YKL190W, strain CNB1, hits give low values 1.03 | S. cerevisiae deletion strains, locus YKR001C, strain vps1, hits give low values 1.03 | S. cerevisiae deletion strains, locus YKR026C, strain gcn3, hits give low values 1 | S. cerevisiae deletion strains, locus YKR091W, strain srl3, hits give low values 0.991 | S. cerevisiae deletion strains, locus YLL001W, strain dnm1, hits give low values 1 | S. cerevisiae deletion strains, locus YLL026W, hits give low values 0.992 | S. cerevisiae deletion strains, locus YLL041C, strain sdh2, hits give low values 0.99 | S. cerevisiae deletion strains, locus YLR027C, strain aat2, hits give low values 1 | S. cerevisiae deletion strains, locus YLR039C, strain RIC1, hits give low values 1.17 | S. cerevisiae deletion strains, locus YLR058C, strain SHM2, hits give low values 1.02 | S. cerevisiae deletion strains, locus YLR102C, strain apc9, hits give low values 1.03 | S. cerevisiae deletion strains, locus YLR113W, strain HOG1, hits give low values 0.99 | S. cerevisiae deletion strains, locus YLR221C, strain rsa3, hits give low values 0.988 | S. cerevisiae deletion strains, locus YLR258W, strain gsy2, hits give low values 0.993 | S. cerevisiae deletion strains, locus YLR262C, strain YPT6 (second series), hits give low values 0.98 | S. cerevisiae deletion strains, locus YLR262C, strain YPT6, hits give low values 1.18 | S. cerevisiae deletion strains, locus YLR268W, strain sec22, hits give low values 1.01 | S. cerevisiae deletion strains, locus YLR320W, strain mms22, hits give low values 0.946 | S. cerevisiae deletion strains, locus YLR330W, strain CHS5, hits give low values 1.02 | S. cerevisiae deletion strains, locus YLR342W, strain FKS1 (second series), hits give low values 0.983 | S. cerevisiae deletion strains, locus YLR342W, strain FKS1, hits give low values 0.985 | S. cerevisiae deletion strains, locus YLR357W, strain rsc2, hits give low values 1.02 | S. cerevisiae deletion strains, locus YLR370C, strain arc18, hits give low values 0.988 | S. cerevisiae deletion strains, locus YLR371W, strain rom2, hits give low values 1.02 | S. cerevisiae deletion strains, locus YLR384C, strain iki3, hits give low values 1 | S. cerevisiae deletion strains, locus YLR418C, strain cdc73, hits give low values 1.02 | S. cerevisiae deletion strains, locus YML016C, strain PPZ1, hits give low values 1.02 | S. cerevisiae deletion strains, locus YML032C, strain rad52, hits give low values 1.02 | S. cerevisiae deletion strains, locus YML120C, strain ndi1, hits give low values 0.981 | S. cerevisiae deletion strains, locus YML124C, strain tub3, hits give low values 1.03 | S. cerevisiae deletion strains, locus YMR058W, strain fet3, hits give low values 0.993 | S. cerevisiae deletion strains, locus YMR078C, strain ctf18, hits give low values 1.03 | S. cerevisiae deletion strains, locus YMR125W, strain sto1, hits give low values 0.99 | S. cerevisiae deletion strains, locus YMR129W, hits give low values 0.993 | S. cerevisiae deletion strains, locus YMR205C, strain PFK2, hits give low values 0.936 | S. cerevisiae deletion strains, locus YMR223W, strain ubp8, hits give low values 1.01 | S. cerevisiae deletion strains, locus YMR231W, strain pep5, hits give low values 0.999 | S. cerevisiae deletion strains, locus YMR263W, strain SAP30, hits give low values 1.04 | S. cerevisiae deletion strains, locus YMR307W, strain GAS1, hits give low values 1.23 | S. cerevisiae deletion strains, locus YNL067W, strain RPL9B, hits give low values 0.993 | S. cerevisiae deletion strains, locus YNL071W, strain lat1, hits give low values 0.976 | S. cerevisiae deletion strains, locus YNL128W, strain TEP1, hits give low values 1.02 | S. cerevisiae deletion strains, locus YNL153C, strain GIM3, hits give low values 1.02 | S. cerevisiae deletion strains, locus YNL183C, strain NPR1, hits give low values 0.988 | S. cerevisiae deletion strains, locus YNL209W, strain ssb2, hits give low values 1.01 | S. cerevisiae deletion strains, locus YNL233W, strain BNI4, hits give low values 1.04 | S. cerevisiae deletion strains, locus YNL248C, strain rpa49, hits give low values 1 | S. cerevisiae deletion strains, locus YNL250W, strain rad50, hits give low values 1.05 | S. cerevisiae deletion strains, locus YNL271C, strain bni1, hits give low values 1.02 | S. cerevisiae deletion strains, locus YNL298W, strain CLA4, hits give low values 1 | S. cerevisiae deletion strains, locus YNL307C, strain MCK1, hits give low values 0.989 | S. cerevisiae deletion strains, locus YNL322C, strain KRE1 (second series), hits give low values 0.993 | S. cerevisiae deletion strains, locus YNL322C, strain KRE1, hits give low values 1.02 | S. cerevisiae deletion strains, locus YNR049C, strain mso1, hits give low values 0.982 | S. cerevisiae deletion strains, locus YNR052C, strain pop2, hits give low values 0.989 | S. cerevisiae deletion strains, locus YOL006C, strain TOP1, hits give low values 0.971 | S. cerevisiae deletion strains, locus YOL012C, strain htz1 1.89 | S. cerevisiae deletion strains, locus YOL147C, strain pex11, hits give low values 1.03 | S. cerevisiae deletion strains, locus YOR001W, strain rrp6, hits give low values 0.995 | S. cerevisiae deletion strains, locus YOR061W, strain CKA2, hits give low values 1.02 | S. cerevisiae deletion strains, locus YOR069W, strain VPS5, hits give low values 1.01 | S. cerevisiae deletion strains, locus YOR070C, strain gyp1, hits give low values 0.988 | S. cerevisiae deletion strains, locus YOR080W, strain dia2, hits give low values 0.983 | S. cerevisiae deletion strains, locus YOR083W, strain WHI5, hits give low values 0.983 | S. cerevisiae deletion strains, locus YOR106W, strain vam3, hits give low values 0.96 | S. cerevisiae deletion strains, locus YOR136W, strain idh2, hits give low values 1.04 | S. cerevisiae deletion strains, locus YOR144C, strain elg1, hits give low values 1.03 | S. cerevisiae deletion strains, locus YOR184W, strain ser1, hits give low values 0.98 | S. cerevisiae deletion strains, locus YOR231W, strain MKK1, hits give low values 0.99 | S. cerevisiae deletion strains, locus YOR265W, strain rbl2, hits give low values 0.989 | S. cerevisiae deletion strains, locus YOR270C, strain vph1, hits give low values 0.936 | S. cerevisiae deletion strains, locus YOR290C, strain snf2, hits give low values 0.967 | S. cerevisiae deletion strains, locus YOR316C, strain cot1, hits give low values 1.03 | S. cerevisiae deletion strains, locus YPL051W, strain arl3, hits give low values 1 | S. cerevisiae deletion strains, locus YPL055C, strain LGE1, hits give low values 1.07 | S. cerevisiae deletion strains, locus YPL078C, strain atp4, hits give low values 0.997 | S. cerevisiae deletion strains, locus YPL106C, strain sse1, hits give low values 1.05 | S. cerevisiae deletion strains, locus YPL240C, strain hsp82, hits give low values 0.978 | S. cerevisiae deletion strains, locus YPL241C, strain CIN2, hits give low values 1.03 | S. cerevisiae deletion strains, locus YPL256C, strain CLN2, hits give low values 1.06 | S. cerevisiae deletion strains, locus YPR119W, strain clb2, hits give low values 1.02 | S. cerevisiae deletion strains, locus YPR141C, strain kar3, hits give low values 1.04 | S. cerevisiae deletion strains, locus YPR163C, strain tif3, hits give low values 1.04 | S. cerevisiae deletion strains, locus YPR167C, strain met16, hits give low values 1.03 | S. cerevisiae deletion strains, strain wtn01, hits give low values 0.989 | S. cerevisiae strains, strain wild type, hits give low values 1.01
